A short description of test [1]: rapamycin-like changes in RPL19A-GFP expression – cell-based, S. cerevisiae, multiplex flow cytometry, primary screen (AID 1862; in the data active = percent of DMSO control GFP below about 86%;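 note: lower values mimic rapamycin by blocking the RPL19A rise seen in DMSO cells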). The conditions noted are these: S. cerevisiae RPL19A-GFP strain, flow cytometry fluorescence, 3 h; at 10 µM; stronger effect = lower value.
Test [2] is described as follows: TOR pathway GLN3 branch reporter MEP2-GFP changes – S. cerevisiae, multiplex flow cytometry, primary screen (AID 1867).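 Note: median GFP channel fluorescence of barcode-gated MEP2-GFP cells measured by flow cytometry.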 The conditions noted are these: S. cerevisiae MEP2-GFP strain, 3 h, at 10 µM, stronger effect = higher value, 100% means same as DMSO wells.
Test [3] is described as follows: TOR pathway RTG branch CIT2 reporter changes – S. cerevisiae, GFP fusion, multiplex flow cytometry, primary screen (AID 1870;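 active = percent response above a set limit, the screen-wide mean plus 3 SD, cut at about 130% in these data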;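 note: barcoded CIT2-GFP strain pooled with four other GFP strains with rapamycin as positive control; median GFP fluorescence per well over plate mean of DMSO wells so 100% = DMSO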). The conditions noted are these: S. cerevisiae CIT2-GFP expression, 3 h, at 10 µM, stronger effect = higher value.
A short description of test [4]: TOR pathway LAP4-GFP level changes – S. cerevisiae, multiplex flow cytometry, primary screen (AID 1873;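 active = GFP signal, as percent of the solvent control, above the screen mean plus 3 SD, about 149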). The conditions noted are these: S. cerevisiae LAP4-GFP expression, 3 h, at 10 µM, stronger effect = higher value.
The nature of test [5]: yeast AGP1-GFP level changes, GLN3 branch – cell-based, multiplex flow cytometry, S. cerevisiae, primary screen (AID 1887;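 active = GFP signal above the screen-wide mean plus 3 SD, that is over about 124.5% of the solvent control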;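 note: AGP1-GFP fusion strain of S. cerevisiae within a five-strain barcoded multiplex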). The note with it: 3 h, at 10 µM, stronger effect = higher value. A general note: A flow cytometer gives signals particle by particle.
The nature of test [6]: reduced mouse 2C T cell binding to pMHC/ICAM-1 vesicles – MLPCN validation set, flow cytometry, LFA-1/ICAM-1 modulator project, pilot screen (AID 2523;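 active = response below a set limit, under 55% cells CD8-positive and vesicle-bound, and CD8 cells' 90th-percentile brightness under 279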;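 for vesicle binding response: mean PE anti-B7-1 fluorescence of CD8+ cells relative to row control; 100% = QL9-loaded vesicles with DMSO vehicle in the same plate row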). The conditions noted are these: 2C mouse CD8+ T cells, at 7 µM, stronger effect = lower value; double positive events: measured here: CD8+/vesicle+ event percentage.
In test [7] the target is Integrin beta-1 (Homo sapiens) + Integrin alpha-4 (Homo sapiens) (UniProt P13612+P05556). Put plainly: alpha4beta1 integrin LIBS antibody binding reduction – U937 cells, HUTS-21 mAb, flow cytometry, validation set, VLA-4 allosteric modulator project, pilot screen (AID 2674;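 active = inhibition above 50%, about 3 SD of the validation set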;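 note: antibody binding induced by the VLA-4 ligand LDV present at three times its Kd; 0% = LDV ligand with antibody and no compound and 100% = antibody without LDV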). The note with it: HUTS-21 LIBS mAb binding, at 6.7 µM, stronger effect = higher value, binding induced by LDV ligand.
Chain of Integrin beta-1 (Homo sapiens) + Integrin alpha-4 (Homo sapiens) (P05556 whole entry, looked up): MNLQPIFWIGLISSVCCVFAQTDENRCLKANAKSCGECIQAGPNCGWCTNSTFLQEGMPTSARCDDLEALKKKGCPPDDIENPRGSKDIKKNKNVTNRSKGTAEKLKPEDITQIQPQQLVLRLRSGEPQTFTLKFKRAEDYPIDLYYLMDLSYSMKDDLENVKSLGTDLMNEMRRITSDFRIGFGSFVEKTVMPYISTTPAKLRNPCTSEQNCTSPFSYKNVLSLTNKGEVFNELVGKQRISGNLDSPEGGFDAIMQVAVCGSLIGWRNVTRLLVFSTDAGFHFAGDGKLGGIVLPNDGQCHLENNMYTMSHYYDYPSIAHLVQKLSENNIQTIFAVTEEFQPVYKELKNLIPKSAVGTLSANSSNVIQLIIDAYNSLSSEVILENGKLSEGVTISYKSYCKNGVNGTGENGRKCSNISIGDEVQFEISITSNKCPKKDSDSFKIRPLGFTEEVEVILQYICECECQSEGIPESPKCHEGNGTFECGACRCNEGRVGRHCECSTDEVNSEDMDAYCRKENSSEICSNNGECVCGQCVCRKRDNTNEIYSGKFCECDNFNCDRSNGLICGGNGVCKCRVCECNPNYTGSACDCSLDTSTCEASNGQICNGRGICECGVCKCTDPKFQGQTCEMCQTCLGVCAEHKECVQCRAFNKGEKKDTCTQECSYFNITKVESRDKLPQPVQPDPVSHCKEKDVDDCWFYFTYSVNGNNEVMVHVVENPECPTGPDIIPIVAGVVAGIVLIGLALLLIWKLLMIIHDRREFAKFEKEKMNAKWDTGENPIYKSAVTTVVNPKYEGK
Chain of Integrin beta-1 (Homo sapiens) + Integrin alpha-4 (Homo sapiens) (P13612 whole entry, looked up): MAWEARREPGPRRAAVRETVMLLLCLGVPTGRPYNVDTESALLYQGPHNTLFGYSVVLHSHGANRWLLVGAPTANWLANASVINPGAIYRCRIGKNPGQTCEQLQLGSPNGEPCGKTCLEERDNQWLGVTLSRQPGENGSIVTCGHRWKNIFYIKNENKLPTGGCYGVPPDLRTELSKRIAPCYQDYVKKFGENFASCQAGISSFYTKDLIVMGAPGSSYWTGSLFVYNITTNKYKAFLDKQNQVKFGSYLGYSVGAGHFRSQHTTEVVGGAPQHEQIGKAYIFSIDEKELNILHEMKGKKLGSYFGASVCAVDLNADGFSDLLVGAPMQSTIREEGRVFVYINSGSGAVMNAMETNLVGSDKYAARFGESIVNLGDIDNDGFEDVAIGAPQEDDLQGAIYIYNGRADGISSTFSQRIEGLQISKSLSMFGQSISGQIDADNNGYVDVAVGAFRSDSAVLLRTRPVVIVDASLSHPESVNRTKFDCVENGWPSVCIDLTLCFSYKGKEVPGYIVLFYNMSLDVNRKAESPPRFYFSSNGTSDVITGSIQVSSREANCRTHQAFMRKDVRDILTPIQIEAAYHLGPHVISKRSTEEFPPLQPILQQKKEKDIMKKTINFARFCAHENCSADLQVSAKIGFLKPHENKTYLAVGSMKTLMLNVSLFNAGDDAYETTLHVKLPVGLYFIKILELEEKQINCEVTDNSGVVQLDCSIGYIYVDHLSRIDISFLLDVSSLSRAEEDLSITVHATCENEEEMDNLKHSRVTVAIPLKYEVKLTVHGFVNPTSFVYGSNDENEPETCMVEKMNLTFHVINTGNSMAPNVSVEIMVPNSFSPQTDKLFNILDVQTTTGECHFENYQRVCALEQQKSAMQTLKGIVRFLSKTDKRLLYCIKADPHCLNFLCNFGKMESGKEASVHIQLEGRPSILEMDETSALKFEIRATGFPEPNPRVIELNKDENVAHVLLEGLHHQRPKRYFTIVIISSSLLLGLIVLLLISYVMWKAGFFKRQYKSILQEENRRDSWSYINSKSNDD

The nature of test [8]: calorie-restriction mimetic ROS inhibitors, yeast – validation compound set, pilot screen (AID 2706;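 active = superoxide response below 65% of plate, a cut near 3 SD across the whole screen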;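 note: yeast exposed to compound for one week at 30 degrees C before staining; 100% = mean of all compound wells on the same plate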). The note with it: S. cerevisiae aging, superoxide DHE fluorescence; at 10 µM; stronger effect = lower value.
In test [9] the target is Beta-adrenergic receptor kinase 1 (Homo sapiens) (UniProt P25098). In words: GRK2 binders displacing RNA aptamer, biochemical, validation, human GRK2, bead flow cytometry (AID 488806;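 active = aptamer binding inhibition above 30%, about 3 SD of noise from non-fluorescent compounds; inactive = inhibition at or below 30%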). The conditions noted are these: bead-bound GRK2, FAM-aptamer displacement, at 10 µM, stronger effect = higher value.
Chain of Beta-adrenergic receptor kinase 1 (Homo sapiens) (P25098 whole entry, looked up): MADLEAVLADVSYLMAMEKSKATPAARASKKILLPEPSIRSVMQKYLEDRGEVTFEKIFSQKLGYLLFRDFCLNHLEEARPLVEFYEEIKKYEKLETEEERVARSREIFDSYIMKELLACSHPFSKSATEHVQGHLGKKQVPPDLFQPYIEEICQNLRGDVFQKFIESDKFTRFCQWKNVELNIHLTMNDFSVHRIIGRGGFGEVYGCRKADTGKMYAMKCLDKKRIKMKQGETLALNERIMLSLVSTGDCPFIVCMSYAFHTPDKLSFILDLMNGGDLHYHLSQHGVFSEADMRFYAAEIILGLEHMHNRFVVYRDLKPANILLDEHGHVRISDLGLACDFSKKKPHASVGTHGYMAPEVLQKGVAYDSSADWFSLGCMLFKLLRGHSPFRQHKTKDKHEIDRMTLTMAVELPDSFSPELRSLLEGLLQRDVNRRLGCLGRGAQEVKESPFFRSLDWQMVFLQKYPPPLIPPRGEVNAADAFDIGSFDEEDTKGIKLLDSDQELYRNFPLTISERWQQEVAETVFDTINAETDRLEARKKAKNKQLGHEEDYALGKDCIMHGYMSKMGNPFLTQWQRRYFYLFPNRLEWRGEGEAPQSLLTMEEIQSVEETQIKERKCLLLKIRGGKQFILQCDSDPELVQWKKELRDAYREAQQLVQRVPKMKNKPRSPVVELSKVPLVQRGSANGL
Test [10] addresses Beta-2 adrenergic receptor (Homo sapiens) (UniProt P07550). In words: agonist-induced loss of surface beta2AR – cell-based, FAP fluorogen, flow cytometry, validation set, pilot screen (AID 504459;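 active = percent response above 42, roughly 3 SD of non-fluorescent test compounds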;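 note: agonist-driven loss of surface beta2AR via internalization measured by FAP dye flow cytometry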). The conditions noted are these: Am2.2-beta2AR cells, at 10 µM, stronger effect = higher value.
Test [11] deals with AP-2 complex subunit beta (Homo sapiens) (UniProt P63010). In words: beta-arrestin/AP2 interaction blockers – biochemical, validation set, GST-AP2 beads, flow cytometry, pilot screen (AID 504541;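 active = inhibition above 54%, about 3 SD of non-fluorescent compounds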;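 note: AP2 carries R879A mutation and is captured from E. coli lysate; bead-bound FITC arrestin peptide fluorescence measuring arrestin peptide binding to AP2; 0% = DMSO wells and 100% = excess unlabeled arrestin peptide control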). The note with it: FITC arrestin peptide, at 10 µM, stronger effect = higher value, AP2 beta2 appendage fragment, R879A mutant.
Chain of AP-2 complex subunit beta (Homo sapiens) (P63010 whole entry, looked up, the tested form may be a part, one chain of several): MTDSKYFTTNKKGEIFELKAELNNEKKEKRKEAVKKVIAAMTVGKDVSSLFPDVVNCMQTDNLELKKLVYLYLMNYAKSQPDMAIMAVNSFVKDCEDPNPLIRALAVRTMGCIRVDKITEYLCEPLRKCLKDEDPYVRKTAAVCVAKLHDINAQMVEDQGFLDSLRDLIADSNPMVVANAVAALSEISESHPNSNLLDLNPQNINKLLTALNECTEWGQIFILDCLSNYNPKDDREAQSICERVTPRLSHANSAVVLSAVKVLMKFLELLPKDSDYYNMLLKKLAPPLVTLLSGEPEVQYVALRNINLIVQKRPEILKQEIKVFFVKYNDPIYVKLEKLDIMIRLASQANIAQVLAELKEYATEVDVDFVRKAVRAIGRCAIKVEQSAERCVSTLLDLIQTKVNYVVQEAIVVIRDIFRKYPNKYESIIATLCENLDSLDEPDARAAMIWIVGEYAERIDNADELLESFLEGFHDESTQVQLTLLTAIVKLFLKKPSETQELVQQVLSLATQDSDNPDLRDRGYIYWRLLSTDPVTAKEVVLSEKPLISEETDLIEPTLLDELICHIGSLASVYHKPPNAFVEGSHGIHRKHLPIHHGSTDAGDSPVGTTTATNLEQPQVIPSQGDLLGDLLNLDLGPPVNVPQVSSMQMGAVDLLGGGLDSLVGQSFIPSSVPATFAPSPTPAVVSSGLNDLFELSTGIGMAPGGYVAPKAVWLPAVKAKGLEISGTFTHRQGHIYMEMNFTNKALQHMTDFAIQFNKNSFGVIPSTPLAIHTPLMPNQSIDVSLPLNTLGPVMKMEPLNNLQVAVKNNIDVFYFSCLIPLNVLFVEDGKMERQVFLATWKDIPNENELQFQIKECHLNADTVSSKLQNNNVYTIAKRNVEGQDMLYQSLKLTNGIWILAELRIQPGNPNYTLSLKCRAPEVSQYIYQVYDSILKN
Test [12] is described as follows: cytosolic pH regulators acting via V-ATPase – S. cerevisiae, pHLuorin, HTS validation (AID 504600; in the data active = response above about 15%;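 note: plate controls were DMSO for no effect and reference compound for full effect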). The note with it: V-ATPase proton transport, at 10 µM, stronger effect = higher value.
For test [13], the system named is anti-desmoglein-3 scFv antibody binding to human DSG3. Put plainly: blockers of pathogenic pemphigus antibody–desmoglein-3 binding – biochemical, validation compound set, bead-based, flow cytometry, pilot screen (AID 588368;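 active = binding below the plate cutoff, the plate median minus 3 SD, with a reading above zero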;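 note: signal is the median channel fluorescence of bead-bound GFP antibody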). The conditions noted are these: Protein G beads, DSG3-Fc, scFv-GFP binding, at 10 µM, stronger effect = lower value.
The nature of test [14]: Nile Red efflux blockade in pump-expressing yeast – validation compound set, multiplex, phenotypic, pilot screen (AID 588506;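 active = efflux inhibition above 0.42, the validation set average plus 4 SD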;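 note: Nile Red retained in cells so higher fluorescence means more efflux inhibition; 0 = negative control wells and 1 = enniatin B 25 µM full block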). The note with it: S. cerevisiae pump-expressing triplex, Nile Red efflux flow cytometry; at 10 µM; stronger effect = higher value; the pumps come from Candida albicans.
Test [15] concerns the target ATP-binding cassette sub-family B member 6 (Homo sapiens) (UniProt Q9NP58). In words: blockers of ABCB6-driven porphyrin uptake – K562-ABCB6 cells, flow cytometry, validation set, pilot screen (AID 588550;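 active = inhibition above the screen-wide mean plus 3 SD, about 51%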;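 note: 0% = DMSO wells and 100% = benzethonium chloride 70 µM positive control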). The note with it: K562-ABCB6 porphyrin accumulation, 1 h, at 10 µM, stronger effect = higher value.
Test [16] can be described thus: AML differentiation inducers, ER-HoxA9 marrow cells – cell-based, GFP/MAC1 double positive, flow cytometry, validation set, primary screen (AID 588685;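 active = differentiation response of at least 50%, scaled between solvent and reference control, from cells with both markers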;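 note: compound exposure lasts four days before antibody staining and flow analysis; 0% = DMSO wells and 100% = 5 µM fulvestrant positive control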). The conditions noted are these: stronger effect = higher value, normalized: vehicle 0, fulvestrant 100.

The record followed here is PubChem BioAssay.

Inconclusive results are not listed. Activity calls are given as the source filed them.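 Rule for the calls, unless noted: active = GFP response, as percent of the DMSO control, above the screen-wide mean plus 3 SD, about 139; inconclusive = no response measured because the compound's own fluorescence interfered; inactive = the rest.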

Chain of ATP-binding cassette sub-family B member 6 (Homo sapiens) (Q9NP58 whole entry, looked up): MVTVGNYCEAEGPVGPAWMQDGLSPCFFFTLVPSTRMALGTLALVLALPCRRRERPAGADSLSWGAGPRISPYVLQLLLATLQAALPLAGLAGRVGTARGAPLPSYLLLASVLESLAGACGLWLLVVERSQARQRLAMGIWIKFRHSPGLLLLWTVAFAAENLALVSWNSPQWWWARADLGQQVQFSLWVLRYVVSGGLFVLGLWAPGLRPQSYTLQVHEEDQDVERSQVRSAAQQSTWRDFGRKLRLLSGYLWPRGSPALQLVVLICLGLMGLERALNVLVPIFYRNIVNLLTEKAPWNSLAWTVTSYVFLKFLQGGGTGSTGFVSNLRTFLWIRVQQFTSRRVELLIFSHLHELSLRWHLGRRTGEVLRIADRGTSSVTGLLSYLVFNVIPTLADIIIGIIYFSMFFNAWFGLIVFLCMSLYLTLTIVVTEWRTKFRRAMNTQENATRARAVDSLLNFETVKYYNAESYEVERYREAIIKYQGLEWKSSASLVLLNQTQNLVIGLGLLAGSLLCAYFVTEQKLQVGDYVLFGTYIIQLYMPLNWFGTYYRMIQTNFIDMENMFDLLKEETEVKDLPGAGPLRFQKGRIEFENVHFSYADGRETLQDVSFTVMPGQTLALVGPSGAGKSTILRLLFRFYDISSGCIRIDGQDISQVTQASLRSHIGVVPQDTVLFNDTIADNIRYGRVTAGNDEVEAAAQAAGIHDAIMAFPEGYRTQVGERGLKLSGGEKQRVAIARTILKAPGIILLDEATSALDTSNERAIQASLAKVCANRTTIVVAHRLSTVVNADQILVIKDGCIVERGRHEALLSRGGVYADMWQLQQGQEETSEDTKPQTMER
Chain of Beta-2 adrenergic receptor (Homo sapiens) (P07550 whole entry, looked up): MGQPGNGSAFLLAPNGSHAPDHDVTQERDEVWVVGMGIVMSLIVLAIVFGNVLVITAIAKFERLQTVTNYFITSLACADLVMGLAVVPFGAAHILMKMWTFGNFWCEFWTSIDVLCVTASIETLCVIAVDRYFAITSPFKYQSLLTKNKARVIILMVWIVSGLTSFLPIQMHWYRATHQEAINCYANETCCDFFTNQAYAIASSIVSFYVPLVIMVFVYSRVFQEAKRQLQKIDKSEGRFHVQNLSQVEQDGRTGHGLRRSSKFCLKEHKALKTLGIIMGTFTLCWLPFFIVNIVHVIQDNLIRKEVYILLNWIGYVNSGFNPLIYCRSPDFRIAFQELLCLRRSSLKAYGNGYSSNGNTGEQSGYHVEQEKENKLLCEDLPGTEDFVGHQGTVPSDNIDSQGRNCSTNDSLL

Take `Cc1ccccc1N1C(N)=NC(N)=NC1(C)C`: the percent of DMSO control GFP in [1] is 102% (inactive). Further, the figures for the GFP response vs DMSO in test [2] and in [4] were 103% (inactive) and 94.8% (inactive), respectively. Also, the percent response of DMSO control in [3] was 108% (inactive). In addition, the GFP response, % of DMSO in test [5] was 104% (inactive). Moreover, in test [6], the double positive events came out at 63%. Moreover, the vesicle binding response in [6] is 135% (inactive). Also, the inhibition (as a rule, the change of the read-out against control, counted positive when it falls) in [7] was -9.13% (inactive); in [11], -7.13% (inactive); in [15], 20% (inactive). In test [8], the superoxide response (% of plate) was 96.3% (inactive). The aptamer binding inhibition in test [9] was 0% (inactive). Besides, the response is 7.98% (inactive) in test [10] and 1.38% (inactive) in test [12]. Moreover, the binding (% of control) in [13] was 104% (inactive). Moreover, the efflux inhibition (fraction of control) in [14] is -0.28 (inactive). The differentiation response in test [16] is -19.2% (inactive).
As for `Cc1cc(=O)c2c(O)c(O)ccc2o1`, the percent of DMSO control GFP in [1] was 102% (inactive). In addition, the GFP response vs DMSO in test [2] was 107% (inactive); in test [4] it was 90.7% (inactive). The percent response of DMSO control in [3] is 98.9% (inactive). For the same compound, in test [5], the GFP response, % of DMSO is 101% (inactive). Besides, the double positive events in [6] was determined as 60.3%. In [6], the vesicle binding response is 30% (inactive). The inhibition is -7.72% (inactive) in test [7], -12.7% (inactive) in [11] and 7% (inactive) in test [15]. Moreover, the superoxide response (% of plate) in [8] was 105% (inactive). The aptamer binding inhibition in [9] is -4% (inactive). For the same compound, the response in test [10] was 5.76% (inactive); in test [12], -0.09% (inactive). In test [13], the binding (% of control) is 98.5% (inactive). Besides, the efflux inhibition (fraction of control) in test [14] was -0.07 (inactive). In addition, the differentiation response in test [16] is 9.04% (inactive).
As for `O=C(O)CCCCCN=C1CCc2ccccc2N1`, the percent of DMSO control GFP in test [1] is 93% (inactive). The GFP response vs DMSO in test [2] is 132% (inactive); in test [4] it was 80.9% (inactive). Also, the percent response of DMSO control in test [3] is 101% (inactive). In test [5], the GFP response, % of DMSO was 90.5% (inactive). For the same compound, the double positive events in [6] was 63.5%. The vesicle binding response in [6] was 163% (inactive). The inhibition in [7] was 10.3% (inactive); in [11], 4% (inactive); in test [15] it was 9% (inactive). Moreover, the superoxide response (% of plate) in test [8] is 118% (inactive). In test [9], the aptamer binding inhibition was 2% (inactive). Besides, the response is -6.38% (inactive) in test [10] and -0.07% (inactive) in test [12]. For the same compound, the binding (% of control) in [13] was 98.7% (inactive). Further, the efflux inhibition (fraction of control) in [14] was 0.3 (inactive). Also, the differentiation response in test [16] was 0% (inactive).
Consider `COc1ccc(C(=O)Nc2ncc3c(n2)CC(C)CC3=O)cc1` (stereo not drawn), for which the percent of DMSO control GFP in test [1] is 98% (inactive). Further, the values for the GFP response vs DMSO in [2] and in [4] were 105% (inactive) and 110% (inactive), respectively. Besides, the percent response of DMSO control in test [3] is 105% (inactive). Further, the GFP response, % of DMSO in [5] is 104% (inactive). For the same compound, the double positive events in test [6] was 48.3%. For the same compound, in test [6], the vesicle binding response is 83.7% (inactive). Further, the values for the inhibition in [7], in [11] and in test [15] were -12.7% (inactive), 61.9% (active) and 15% (inactive), respectively. The superoxide response (% of plate) in test [8] was 99.5% (inactive). The aptamer binding inhibition in [9] is -2% (inactive). Further, the results for the response in test [10] and in [12] were 2.81% (inactive) and -6.31% (inactive), respectively. For the same compound, the binding (% of control) in [13] was 95.3% (inactive). Further, the efflux inhibition (fraction of control) in test [14] is 0.01 (inactive). In addition, in [16], the differentiation response is -7.2% (inactive).
